Test results as given in the supplement of paper PMC6555819.

Legend:
Assay in all cases: PBM binding z-score (relative to random genomic background probes); higher = stronger binding; sequences stand for … in GC…GCGATTGACAGCGTAGAATGAAGG
[1] = test system: FXR:RXRa (NR concentration 270 nM, RXRa partner concentration 90 nM)
Outline: (§1)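 Scanned fluorescence from custom Agilent 4×180K protein-binding microarrays was regression-normalized. Binding z-scores use random background probes as reference. Ligand-free nuclear receptor dimers were incubated on the arrays for 1 h and detected with antibodies against each partner (one per run).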

[2] = test system: LXRa:RXRa (NR concentration 270 nM, RXRa partner concentration 90 nM)
Outline: as §1

[3] = test system: LXRa homodimer (NR concentration 270 nM)
Outline: as §1

[4] = test system: LXRb:RXRa (NR concentration 270 nM, RXRa partner concentration 90 nM)
Outline: as §1

[5] = test system: LXRb homodimer (NR concentration 270 nM)
Outline: as §1

[6] = test system: PPARa:RXRa (NR concentration 270 nM, RXRa partner concentration 90 nM)
Outline: as §1

[7] = test system: PPARg:RXRa (NR concentration 180 nM, RXRa partner concentration 90 nM)
Outline: as §1

[8] = test system: PPARg:RXRa 270nM:90nM, anti-RXR (NR concentration 270 nM, RXRa partner concentration 90 nM)
Outline: as §1

[9] = test system: PPARg:RXRa 30nM:10nM, anti-RXR (NR concentration 30 nM, RXRa partner concentration 10 nM)
Outline: as §1

[10] = test system: PPARg:RXRa 90nM:30nM, anti-RXR (NR concentration 90 nM, RXRa partner concentration 30 nM)
Outline: as §1

Row | Sequence | PBM binding z-score [1] | PBM binding z-score [2] | PBM binding z-score [3] | PBM binding z-score [4] | PBM binding z-score [5] | PBM binding z-score [6] | PBM binding z-score [7] | PBM binding z-score [8] | PBM binding z-score [9] | PBM binding z-score [10]
1 | ACTATTAGTGGAGACGAGGGCAACCGATAGGTTG | 0.0192 | -0.21 | -0.488 | -0.347 | -0.31 | -0.00529 | 0.674 | 0.335 | -0.0792 | 0.232
2 | GCTTGTAGATCAAGGTTAAGGAAGACTAAGCTAA | 0.0551 | 0.428 | -0.182 | 0.363 | -0.628 | 1.68 | 1.05 | 2.33 | 0.604 | 1.48
3 | TATACAGGGTCAAAGGCCAGAGTCCGAATGTCGA | 6.58 | 6.06 | 2.35 | 4.71 | 2.55 | 5.85 | 7.34 | 7.02 | 4.84 | 6.68
4 | GCTGCTAGGTCAGGTAGGTCAGCTAACGGGTACG | 2.1 | 1.72 | 0.0186 | 1.43 | -0.161 | 2.41 | 1.45 | 2.19 | -0.0602 | 1
5 | CCTCTGAGGACAGAAGGTCAGAGCTGTCCGCTTT | 2.01 | 1.73 | 0.0206 | 1.25 | -0.446 | 2.02 | 0.0496 | 1.3 | -0.534 | 0.582
6 | ATATGTAGGTTAGCTCGGGTCATTCAGACTAGGC | 2.55 | 4.5 | 1.52 | 2.65 | 0.733 | 4.08 | 4.25 | 3.8 | 1.34 | 3.09
7 | GCTAGCAGCCCATTTGGGTCACTCAATGACGGGC | -0.281 | -0.586 | -0.832 | -0.285 | -0.892 | 0.853 | 0.291 | 0.0178 | -0.724 | -0.506
8 | CCAGACAGCTGAGAAGGTAACTCAGCCTCGATTA | -0.225 | -0.563 | -0.25 | -0.499 | -0.831 | -0.574 | -0.129 | -0.555 | -0.623 | -0.881
9 | ACTCGGAGGACCAAGGTCAGAGCTACGCCAGTGA | 1.21 | 0.987 | -0.312 | 0.779 | -0.603 | 1.79 | 0.947 | 1.31 | 0.277 | 0.773
10 | TAGACTAGGTCAGATCGGGCCAGTATACGCTATA | 1.54 | 0.872 | -0.254 | 0.626 | 0.289 | 2.47 | 3.05 | 2.82 | 1.07 | 2.03
11 | CCTGCTAGGCCAATGGTCAGCTAAAGCAGCTCGC | -0.614 | -0.503 | -0.698 | -0.914 | -0.839 | -0.216 | 0.706 | 2.33 | 0.142 | 1.6
12 | CCTACTGGGCCAAGGTCATTGAACAGTCAAAGCA | 3.08 | 3.2 | 0.814 | 3 | -0.34 | 4.19 | 4.25 | 4.55 | 1.68 | 3.73
